Assay results: PubChem BioAssay (NCI)
About 83,000 compounds went through this panel and 20% of them were active in at least one assay; those are over-represented in the sample as a whole.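 Note: values are percent growth. 100 is the growth of untreated cells, values between 100 and 0 indicate rising inhibition; between -100 and 0 indicates cell death.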 Unmarked numbers belong to inactive results. The source made the active and inactive calls. Rule for the calls: active = growth percent below 10; inactive = the rest.

tested on: 786-0 renal; assay: NCI-60 one-dose screen, 48 h (100 = growth as untreated, 0 = no growth, -100 = all killed); details: 10 µM unless noted

Compound	growth
CN(C)c1ccnc(NCCCSC(c2ccccc2)(c2ccccc2)c2ccccc2)c1	8.23% (active)
CC12CC[C@@H]3[C@]4(C)COC(c5cn[nH]c5-c5cccc(Br)c5)O[C@@H]4CC[C@@]3(C)[C@@H]1CC(C1=CCOC1=O)O2 (stereo not given in full)	53.1%
Brc1ccc(-c2n(Cc3ccc4ccccc4c3)c(-c3ccccc3)c(-c3ccccc3)[n+]2Cc2ccc3ccccc3c2)cc1	-79.3% (active)
O=C(NN1C(=O)/C(=C/C=C/c2ccc([N+](=O)[O-])o2)SC1=S)c1ccc(Cl)cc1	-82.3% (active)

tested on: COLO 205 colon; assay: as above; details: 10 µM unless noted

Compound	growth
COc1cc2oc(-c3cccc(C(=O)Nc4cccc([N+](=O)[O-])c4)c3)cc(=O)c2c(OC)c1OC	91%
COc1cc2c(c(OC)c1OC)C(=O)CC(c1cccc(NC(=O)c3cc(N)ccc3Cl)c1)O2 (stereo not given)	86.2%
CCOC(=O)/C=C/c1cccc2c1C(=O)NC(C)(c1cc3cc(Cl)ccc3oc1=O)N2 (stereo not given)	31.7%
CC(C)c1ccc2c(N)c(C(=O)Nc3cccc(C(F)(F)F)c3)sc2n1	48.2%
O=C(C1=CNC(=S)NC1c1ccc(O)cc1)c1cc2ccccc2oc1=O (stereo not given)	102%
COc1cc(-c2cc(-c3cccc(OCC(=O)O)c3)[nH]c(=O)c2C#N)cc(OC)c1OC	119%
COc1cccc(-c2nc(Nc3ccc(S(N)(=O)=O)cc3)c3ccccc3n2)c1	27.8%
N#Cc1c(-c2ccc(Cl)cc2)nc2n[nH]c(-c3ccc(Cl)cc3)c2c1-c1ccc(C(F)(F)F)cc1	-88.5% (active)
CC12CC[C@@H]3[C@]4(C)COC(c5cn[nH]c5-c5ccc(Br)cc5)O[C@@H]4CC[C@@]3(C)[C@@H]1CC(C1=CCOC1=O)O2 (stereo not given in full)	39%
COc1ccc2[nH]c(O)c(N=NC(=O)Cn3c(-c4ccccc4)nc4cc(C)ccc43)c2c1	64.5%
C=C1CC[C@@H]2[C@]3(C)COC(c4cn(-c5ccccc5)nc4-c4ccccc4)O[C@@H]3CC[C@@]2(C)[C@@H]1C/C=C1/C(=O)OC[C@H]1O (stereo not given in full)	-90.9% (active)
CN(C)CCCNC(=O)c1cc(NC(=O)c2cc(NC(=O)c3ccc(/C=C/c4ccccc4)cc3)cn2C)cn1C	32%
O=C(NNc1ccccc1)n1c(=O)c2ccccc2c(=O)n1-c1ccccc1	109%
C(=C\c1cc(/C=C/c2ccccc2)c2ccccc2n1)/c1ccccc1	118%
COc1cc2c(c(OC)c1OC)C(=O)CC(c1cccc(NC(=O)c3cc([N+](=O)[O-])ccc3Cl)c1)O2 (stereo not given)	37.1%
O=c1c2ccccc2nc(-c2ccccc2)n1/N=C/c1ccc2ccccc2c1	58.2%
CC(/C=C1\SC(=S)N(CCCC(=O)NC(CC(C)C)C(=O)O)C1=O)=C\c1ccccc1 (stereo not given)	124%
CCOc1ccc(C(=O)NC(=S)Nc2ccc(S(N)(=O)=O)cc2)cc1	119% [100 µM]

Compound	growth
O=C(CCN1C(=O)/C(=C/c2ccc(F)cc2)SC1=S)N1CCOCC1	75%
CC1(C)CC[C@]2(C(=O)Nc3ccc(F)cc3)CC[C@]3(C)C(=CCC4[C@@]5(C)C[C@@H](O)[C@H](O)[C@@](C)(CO)C5CC[C@]43C)C2C1 (stereo not given in full)	0.244% (active)
NS(=O)(=O)c1ccc(-n2cc(-c3cccc(NC(=O)c4cc(C(F)(F)F)cc(C(F)(F)F)c4)c3)nn2)cc1	91.7%
COc1cc(C2CC(c3cc(OC)c(OC)c(OC)c3)=NN2c2ccccc2)ccc1OCc1ccc(C)cc1 (stereo not given)	119%
Cc1ccc2c(N)c(C(=O)Nc3ccc(-c4ccccc4)cc3)sc2n1	90.9%
C=C1CCC2C3(C)COC(c4ccccc4F)OC3CCC2(C)C1CC(O)C1=CCOC1=O (stereo not given)	22.5%
COc1ccc(-c2nnc3ccc(N/N=C/c4ccc(C)cc4)nn23)cc1	79.9%
COc1cc(-c2ccc(/C=N/NC(=O)c3[nH]c4ccc(Br)cc4c3-c3ccccc3)o2)cc(OC)c1OC	94.7%
COc1ccc2c(c1)c(-c1cc3nc(-c4cn(C)c5ncccc45)cc(N)n3n1)cn2C	-74.1% (active)
O=C(COc1ccc(NC(=O)Nc2ccccc2)cc1)N=Nc1c(O)[nH]c2ccc([N+](=O)[O-])cc12	-29.9% (active)
CCCCCCn1c(O)c(N=Nc2nc(-c3cc4ccccc4oc3=O)cs2)c2ccccc21	4.61% (active)
COc1ccc(NC(=O)Cn2c3c(sc2=O)[C@H]2[C@@H](O)[C@@H](O)[C@H](O)[C@@H]2CS3)cc1	117%
CCCCc1c(Nn2cnnn2)no[n+]1[O-]	60.8%
CN1CCN(/C(=N\c2sc(-c3ccccc3)nc2-c2ccccc2)c2ccccc2)CC1	42%
CN(C)c1ccnc(NCCCSC(c2ccccc2)(c2ccccc2)c2ccccc2)c1	-74.6% (active)
CC12CC[C@@H]3[C@]4(C)COC(c5cn[nH]c5-c5cccc(Br)c5)O[C@@H]4CC[C@@]3(C)[C@@H]1CC(C1=CCOC1=O)O2 (stereo not given in full)	10.5%
Brc1ccc(-c2n(Cc3ccc4ccccc4c3)c(-c3ccccc3)c(-c3ccccc3)[n+]2Cc2ccc3ccccc3c2)cc1	-78.2% (active)
O=C(NN1C(=O)/C(=C/C=C/c2ccc([N+](=O)[O-])o2)SC1=S)c1ccc(Cl)cc1	-94.8% (active)
